# According to PubChem BioAssay (NCI):
# This is part of a sample that, as a whole, favours compounds with a hit. Of some 83,000 tested, about 20% had one in any assay.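 Interpretation: 100, growth as untreated; towards 0, rising growth inhibition; 0, no net growth; 0 to -100, cell death. Compounds scoring below 10 were considered active.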 Values without a mark were called inactive. The source made the active and inactive calls.
# Legend:
# Assay in all cases: NCI-60 one-dose screen, 48 h (100 = growth as untreated, 0 = no growth, -100 = all killed)
# Details in all cases: 10 µM unless noted
# NCI-H23 lung = system: NCI-H23 lung
# NCI-H226 lung = system: NCI-H226 lung
# NCI-H322M lung = system: NCI-H322M lung
# HOP-62 NSCLC = system: HOP-62 NSCLC
# NCI-H460 lung = system: NCI-H460 lung
# HOP-92 NSCLC = system: HOP-92 NSCLC
# NCI-H522 lung = system: NCI-H522 lung
# A549/ATCC NSCLC = system: A549/ATCC NSCLC
# 786-0 renal = system: 786-0 renal
# COLO 205 colon = system: COLO 205 colon
SMILES,growth (NCI-H23 lung),growth (NCI-H226 lung),growth (NCI-H322M lung),growth (HOP-62 NSCLC),growth (NCI-H460 lung),growth (HOP-92 NSCLC),growth (NCI-H522 lung),growth (A549/ATCC NSCLC),growth (786-0 renal),growth (COLO 205 colon)
CCCCOc1nc2ccccc2cc1C1CNC(=O)c2ccccc2N1 (stereo not given),23.8%,0.702% (active),47.2%,23%,6.89% (active),48.9%,-13.6% (active),19.9%,26.2%,9.84% (active)
N=c1sc(Cc2ccc(Cl)cc2)cn1CC(=O)c1ccc(F)cc1,82.4%,83%,76.4%,102%,33.7%,109%,63.5%,66.7%,86.5%,145%
COC(=O)[C@]12CC[C@@H](C)[C@H](C)[C@@H]1C1=CC[C@@H]3[C@@]4(C)C(C=O)=C[C@@](C)(COS(C)(=O)=O)[C@@H]4C(=O)C[C@@]3(C)[C@]1(C)CC2,35.3%,67.2%,89.2%,41.7%,42.4%,39.8%,22.2%,27.6%,40.7%,32.1%
Cc1cccc(-c2nc(N(C)c3ccc4ncsc4c3)c3ccccc3n2)n1,78.2%,84%,100%,69.7%,70.7%,91.8%,30.4%,48.5%,94%,57.3%
COc1ccc(CNC(=O)C(O)C(Cc2ccccc2)NC(=O)c2[nH]c3ccccc3c(=O)c2C)cc1OC (stereo not given),102%,98.1%,104%,102%,103%,110%,93%,103%,101%,123%
COC(=O)c1ccc(C2Nc3ccc(S(=O)(=O)Nc4ccc(C)c(C)c4)cc3C3OCCC23)cc1 (stereo not given),59.5%,85.9%,96%,87.3%,86%,66%,52.6%,78.8%,93.9%,94%
Cc1cccc(Cc2cnc(NC(=O)/C=C/c3ccco3)s2)c1,28.2%,50.3%,37.8%,23.7%,3.34% (active),78%,-12% (active),20%,36%,2.49% (active)
O=c1c2cc(F)ccc2sc2c(NCCCN3CCCC3)nc3ccccc3c12,64.2%,79.2%,64.1%,63.5%,12%,25.1%,25.1%,52.8%,37.1%,46%
COc1ccc(/C=C/c2c(C(=O)/C=C/c3ccc(F)cc3)c(C)nc3ccccc23)cc1,47.8%,67.3%,82.7%,57.5%,15.9%,73.5%,43.9%,91.6%,65.4%,79.8%
C[C@@H]1N=C(c2ccc3ccccc3n2)Nc2nc3ccccn3c2C1=O,86.3%,94.4%,97.3%,75.1%,97.2%,97.2%,102%,105%,98.3%,113%
COc1ccc(-c2nc(SCC(=O)Nc3nc(-c4ccccc4)cs3)[nH]c(=O)c2C#N)cc1,88.3%,85%,90.7%,82.4%,114%,81.5%,84%,104%,100%,112%
O=C(Nc1ccccc1-c1nc2ccccc2c(=O)[nH]1)c1cc2ccccc2[nH]1,82.4%,72.2%,84.2%,71.6%,93.2%,68.7%,78.8%,87.6%,98.1%,103%
Clc1cc(Cl)cc(Nc2ccc3cc(OCCCN4CCOCC4)ccc3n2)c1,37.6%,68.5%,59.4%,22%,17.5%,27.5%,-21.1% (active),35.6%,-36.6% (active),-51.3% (active)
CS(=O)c1cccc(-c2ccc3nc(N)n(-c4ccc(C(F)(F)F)cc4)c(=O)c3c2)c1 (stereo not given),102%,90.9%,103%,98%,102%,66.1%,80.8%,93.4%,97.1%,105%
CC1OC(O[C@H]2/C=C/C=C/C=C/C=C/C=C/C=C/C=C/[C@H](C)[C@@H](O)[C@@H](C)[C@H](C)OC(=O)CC(O)CC(O)CCC(O)C(O)CC(O)C[C@]3(O)C[C@H](O)C(C(=O)O)C(C2)O3)C(O)[C@H](N)C1O (stereo not given in full),-29.7% (active),-9.69% (active),20%,-82.5% (active),-55.5% (active),18.6%,16.2%,-89.9% (active),-80% (active),38.5%
N=C1CCC(=N)c2c1c(O)c1ccccc1c2O,82.3%,87.3%,93.1%,103%,173%,88.7%,91.6%,95.2%,113%,114%
Cc1c(C(=O)N[C@@H](Cc2ccccc2)C(=O)C(=O)NCCc2ccccc2)[nH]c2ccccc2c1=O,93.5%,101%,96.2%,111%,87.2%,116%,97.6%,98.8%,107%,31.2%
O=C(NC(Cc1nnc2n(Cc3ccccc3)c(=O)c3c4c(sc3n12)CCCC4)c1ccc(Cl)cc1)c1ccccc1 (stereo not given),82.2%,97.6%,108%,77.2%,101%,76.8%,75.8%,98.9%,38.3%,106%
O=c1ccn2nc3ccccc3c2[nH]1,94.6%,91.3%,97.8%,88.4%,109%,71.2%,91.9%,116%,99.2%,124%
COc1cc(C(=O)c2cc(C)c3[nH]c4ccc(Cl)cc4c3c2C)cc(OC)c1OC,13.8%,54.8%,33%,40%,4.97% (active),38.6%,35.5%,19.6%,19.6%,11%
Cc1cc(NCc2cc(Nc3ccnc4cc(Cl)ccc34)ccc2F)nc(N2CCN(c3ccccc3)CC2)n1,62.8%,55.4%,74.1%,62%,44.9%,20.6%,45.6%,50.6%,64.8%,13.6%
O=C(Nc1ccccc1)Nc1cccc(Oc2nnc(Cl)c3ccccc23)c1,32.7%,8.66% (active),47.3%,-43.4% (active),25.3%,-7.51% (active),2% (active),11.2%,38.2%,35.2%
C=C(C)[C@@H]1CC=C2c3sc(-c4ccc(C)cc4)nc3C[C@@H](C)[C@]2(C)C1,112%,101%,101%,102%,114%,103%,95.7%,95.3%,109%,108%
O=S(=O)(O)c1ccc(N/N=C/c2ccccc2Cl)cc1,108%,111%,108%,123%,109%,116%,96.9%,99.5%,95.6%,112%
COC(=O)c1c2c(c(C)[n+]([O-])c1C)C(=O)C(NCc1ccc(F)cc1)=CC2=O,31%,81.6%,15.9%,48.2%,11.5%,42.5%,-11.6% (active),4.34% (active),48.7%,-49.8% (active)
N#Cc1c(-c2cccc(Cl)c2)cc(-c2cccc(Cl)c2)[nH]c1=O,79.8%,94%,87.2%,71.3%,77.1%,44%,64.4%,61.9%,87.6%,108%
COc1cccc(-c2nn(-c3ccccc3)cc2-c2ccnc(NCCCNC(=O)c3ccccc3)c2)c1,51.3%,61.4%,95.2%,53.6%,51.7%,41.5%,38.3%,30.7%,40.2%,35.2%
